Hit rate of the full screen: of about 5,500 compounds, about 2,000 (36%) were called active. Not shown: some 18% with an inconclusive outcome. This is one part of the list. Unmarked numbers belong to inactive results. Cut-off read from the data, not from the text of the source: active = normalized growth mostly below about 0.91 (no sharp cut-off); inconclusive = no clear call, values can overlap the other calls; inactive = mostly above about 0.92.
Assay: chemical genetic growth profiling, strain panel (AID 1159580);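 note: tested at 20 µM; growth read once vehicle control cultures reached saturation at 30 °C; 1 = growth at the plate median or of vehicle wells; lower values mean less growth of the strain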
Settings: S. cerevisiae deletion strains, growth OD
[1] = locus YDL101C, strain DUN1, stronger effect = lower value
[2] = locus YHR030C, strain SLT2, stronger effect = lower value

Q: For `S=C(N/N=C\c1ccc(Cl)cc1)N/N=C\c1ccc(Cl)cc1`, which normalized growth (locus YAR019C, strain CDC15, stronger effect = lower value) is on record?
A: 0.957

Q: What about the normalized growth (locus YBL105C, strain PKC1, stronger effect = lower value) of the same compound?
A: 0.962

Q: What about the normalized growth (locus YBR135W, strain CKS1, stronger effect = lower value) of the same compound?
A: 0.962

Q: And the normalized growth (locus YBR136W, strain MEC1, stronger effect = lower value)?
A: 0.973

Q: And the normalized growth (locus YBR160W, strain CDC28, stronger effect = lower value)?
A: 0.969

Q: What about the normalized growth (locus YDL017W, strain CDC7, stronger effect = lower value) of the same compound?
A: 0.961

Q: What about the normalized growth (locus YDL028C, strain MPS1, stronger effect = lower value) of the same compound?
A: 0.959

Q: What about the normalized growth [1] of the same compound?
A: 0.992

Q: What about the normalized growth (locus YDL108W, strain KIN28, stronger effect = lower value) of the same compound?
A: 0.967

Q: What about the normalized growth (locus YDL132W, strain cdc53, stronger effect = lower value) of the same compound?
A: 0.957

Q: And the normalized growth (locus YDL214C, strain PRR2, stronger effect = lower value)?
A: 0.77

Q: What about the normalized growth (locus YDR052C, strain DBF4, stronger effect = lower value) of the same compound?
A: 0.967

Q: And the normalized growth (locus YDR054C, strain cdc34, stronger effect = lower value)?
A: 0.944

Q: What about the normalized growth (locus YDR226W, strain ADK1, stronger effect = lower value) of the same compound?
A: 0.972

Q: What about the normalized growth (locus YDR477W, strain SNF1, stronger effect = lower value) of the same compound?
A: 0.81

Q: And the normalized growth (locus YER123W, strain YCK3, stronger effect = lower value)?
A: 0.477 (active)

Q: And the normalized growth (locus YER133W, strain GLC7, stronger effect = lower value)?
A: 0.748

Q: And the normalized growth (locus YFL009W, strain cdc4, stronger effect = lower value)?
A: 0.952

Q: And the normalized growth (locus YFL029C, strain CAK1, stronger effect = lower value)?
A: 0.955

Q: And the normalized growth (locus YFR003C, strain YPI1, stronger effect = lower value)?
A: 0.965

Q: What about the normalized growth (locus YFR019W, strain FAB1, stronger effect = lower value) of the same compound?
A: 0.832

Q: What about the normalized growth (locus YFR028C, strain CDC14, stronger effect = lower value) of the same compound?
A: 0.963

Q: What about the normalized growth (locus YGR040W, strain KSS1, stronger effect = lower value) of the same compound?
A: 0.849

Q: What about the normalized growth (locus YGR052W, strain FMP48, stronger effect = lower value) of the same compound?
A: 0.779

Q: What about the normalized growth (locus YGR092W, strain DBF2, stronger effect = lower value) of the same compound?
A: 0.284 (active)

Q: What about the normalized growth [2] of the same compound?
A: 0.64 (active)

Q: What about the normalized growth (locus YHR079C, strain IRE1, stronger effect = lower value) of the same compound?
A: 0.588

Q: What about the normalized growth (locus YHR082C, strain KSP1, stronger effect = lower value) of the same compound?
A: 0.817

Q: And the normalized growth (locus YHR205W, strain SCH9, stronger effect = lower value)?
A: 0.793

Q: What about the normalized growth (locus YIL147C, strain SLN1, stronger effect = lower value) of the same compound?
A: 0.966

Q: And the normalized growth (locus YJL095W, strain BCK1, stronger effect = lower value)?
A: 0.653

Q: What about the normalized growth (locus YJL128C, strain PBS2, stronger effect = lower value) of the same compound?
A: 0.991

Q: What about the normalized growth (locus YJL157C, strain FAR1, stronger effect = lower value) of the same compound?
A: 0.582 (active)

Q: What about the normalized growth (locus YJR016C, strain ILV3, stronger effect = lower value) of the same compound?
A: 0.955

Q: What about the normalized growth (locus YJR066W, strain TOR1 (second series), stronger effect = lower value) of the same compound?
A: 0.448 (active)

Q: And the normalized growth (locus YJR066W, strain TOR1, stronger effect = lower value)?
A: 0.596

Q: And the normalized growth (locus YKL048C, strain ELM1, stronger effect = lower value)?
A: 0.833

Q: And the normalized growth (locus YKL067W, strain YNK1, stronger effect = lower value)?
A: 0.645 (active)

Q: What about the normalized growth (locus YKL101W, strain HSL1, stronger effect = lower value) of the same compound?
A: 0.714 (active)

Q: And the normalized growth (locus YKL193C, strain SDS22, stronger effect = lower value)?
A: 0.961

Q: And the normalized growth (locus YKL203C, strain TOR2, stronger effect = lower value)?
A: 0.783

Q: What about the normalized growth (locus YLR113W, strain HOG1, stronger effect = lower value) of the same compound?
A: 0.66 (active)

Q: What about the normalized growth (locus YLR133W, strain CKI1, stronger effect = lower value) of the same compound?
A: 0.693 (active)

Q: What about the normalized growth (locus YLR403W, strain SFP1, stronger effect = lower value) of the same compound?
A: 0.738

Q: And the normalized growth (locus YML070W, strain DAK1, stronger effect = lower value)?
A: 0.663 (active)

Q: What about the normalized growth (locus YMR001C, strain CDC5, stronger effect = lower value) of the same compound?
A: 0.965

Q: What about the normalized growth (locus YMR205C, strain PFK2 (second series), stronger effect = lower value) of the same compound?
A: 0.746

Q: And the normalized growth (locus YMR277W, strain FCP1, stronger effect = lower value)?
A: 0.953

Q: And the normalized growth (locus YNL006W, strain LST8, stronger effect = lower value)?
A: 0.96

Q: And the normalized growth (locus YNL020C, strain ARK1, stronger effect = lower value)?
A: 0.576 (active)

Q: What about the normalized growth (locus YNL161W, strain CBK1, stronger effect = lower value) of the same compound?
A: 0.963

Q: What about the normalized growth (locus YNL183C, strain NPR1, stronger effect = lower value) of the same compound?
A: 0.81

Q: What about the normalized growth (locus YNL207W, strain RIO2, stronger effect = lower value) of the same compound?
A: 0.955

Q: What about the normalized growth (locus YNL222W, strain SSU72, stronger effect = lower value) of the same compound?
A: 0.961

Q: What about the normalized growth (locus YNL307C, strain MCK1 (second series), stronger effect = lower value) of the same compound?
A: 0.469 (active)

Q: What about the normalized growth (locus YOL078W, strain AVO1, stronger effect = lower value) of the same compound?
A: 0.96

Q: What about the normalized growth (locus YOL136C, strain PFK27, stronger effect = lower value) of the same compound?
A: 0.75

Q: And the normalized growth (locus YOR061W, strain CKA2, stronger effect = lower value)?
A: 0.618 (active)

Q: What about the normalized growth (locus YOR119C, strain RIO1, stronger effect = lower value) of the same compound?
A: 0.866

Q: And the normalized growth (locus YOR231W, strain MKK1, stronger effect = lower value)?
A: 0.697

Q: And the normalized growth (locus YOR329C, strain SCD5, stronger effect = lower value)?
A: 0.957

Q: And the normalized growth (locus YPL031C, strain PHO85, stronger effect = lower value)?
A: 0.688

Q: What about the normalized growth (locus YPL153C, strain RAD53, stronger effect = lower value) of the same compound?
A: 0.654 (active)

Q: And the normalized growth (locus YPL204W, strain HRR25, stronger effect = lower value)?
A: 0.682

Q: What about the normalized growth (locus YPL209C, strain IPL1, stronger effect = lower value) of the same compound?
A: 0.967

Q: What about the normalized growth (locus YPL256C, strain CLN2, stronger effect = lower value) of the same compound?
A: 0.686 (active)

Q: What about the normalized growth (locus YPR025C, strain CCL1, stronger effect = lower value) of the same compound?
A: 0.966

Q: And the normalized growth (locus YPR106W, strain ISR1, stronger effect = lower value)?
A: 0.972

Q: And the normalized growth (locus YPR111W, strain DBF20, stronger effect = lower value)?
A: 0.975

Q: What about the normalized growth (strain NNK1, stronger effect = lower value) of the same compound?
A: 0.984

Q: What about the normalized growth (strain TSCII, stronger effect = lower value) of the same compound?
A: 0.955

Q: Which normalized growth (locus YAL013W, strain DEP1, stronger effect = lower value) does the source give for `NC(=S)N/N=C\c1ccc(F)c(Cl)c1` here?
A: 0.921 (active)

Q: What about the normalized growth (locus YBR229C, strain ROT2, stronger effect = lower value) of the same compound?
A: 0.995

Q: What about the normalized growth [1] of the same compound?
A: 0.972

Q: And the normalized growth (locus YDL134C, strain PPH21, stronger effect = lower value)?
A: 0.992

Q: And the normalized growth (locus YDR150W, strain NUM1, stronger effect = lower value)?
A: 1

Q: And the normalized growth (locus YEL061C, strain CIN8, stronger effect = lower value)?
A: 0.804 (active)

Q: And the normalized growth (locus YGR078C, strain PAC10, stronger effect = lower value)?
A: 0.988

Q: And the normalized growth [2]?
A: 0.605 (active)

Q: What about the normalized growth (locus YHR087W, strain rtc3, stronger effect = lower value) of the same compound?
A: 1.04

Q: What about the normalized growth (locus YJL187C, strain SWE1, stronger effect = lower value) of the same compound?
A: 0.981

Q: And the normalized growth (locus YJR043C, strain POL32, stronger effect = lower value)?
A: 0.996

Q: What about the normalized growth (locus YJR075W, strain HOC1, stronger effect = lower value) of the same compound?
A: 1.04

Q: And the normalized growth (locus YLR039C, strain RIC1, stronger effect = lower value)?
A: 0.966

Q: And the normalized growth (locus YLR058C, strain SHM2 (second series), stronger effect = lower value)?
A: 0.996

Q: And the normalized growth (locus YLR085C, strain ARP6, stronger effect = lower value)?
A: 0.198 (active)

Q: What about the normalized growth (locus YLR262C, strain YPT6, stronger effect = lower value) of the same compound?
A: 1.06

Q: What about the normalized growth (locus YML094W, strain GIM5, stronger effect = lower value) of the same compound?
A: 0.759 (active)

Q: And the normalized growth (locus YMR219W, strain ESC1, stronger effect = lower value)?
A: 0.999

Q: And the normalized growth (locus YMR263W, strain SAP30, stronger effect = lower value)?
A: 0.919

Q: And the normalized growth (locus YNL128W, strain TEP1, stronger effect = lower value)?
A: 0.944

Q: And the normalized growth (locus YNL153C, strain GIM3, stronger effect = lower value)?
A: 0.961

Q: And the normalized growth (locus YNL298W, strain CLA4 (second series), stronger effect = lower value)?
A: 0.661 (active)

Q: What about the normalized growth (locus YNL322C, strain KRE1, stronger effect = lower value) of the same compound?
A: 1.04

Q: And the normalized growth (locus YNR030W, strain Alg12, stronger effect = lower value)?
A: 0.811 (active)

Q: What about the normalized growth (locus YPL055C, strain LGE1, stronger effect = lower value) of the same compound?
A: 0.849

Q: And the normalized growth (locus YPL241C, strain CIN2, stronger effect = lower value)?
A: 0.889

Q: And the normalized growth (locus YPR135W, strain CTF4, stronger effect = lower value)?
A: 0.655

From PubChem BioAssay AID1159580 (chemical genetic matrix, 2015)
